Data taken from the supplement of paper PMC6555819.

Columns and labels:
Assay in all cases: PBM binding z-score (relative to random genomic background probes); higher = stronger binding; sequences stand for … in GC…GCGATTGACAGCGTAGAATGAAGG
[1] = test system: RARb homodimer (NR concentration 270 nM)
Summary of the method: (§1)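 Random background probes are the reference for binding z-scores. These scores derive from regression-normalized fluorescence on custom Agilent 4×180K protein-binding microarrays incubated 1 h with ligand-free nuclear receptor dimers. Binding was detected with antibodies against each partner (one per run).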

[2] = test system: RARg:RXRa (NR concentration 270 nM, RXRa partner concentration 90 nM)
Summary of the method: as §1

[3] = test system: RARg homodimer (NR concentration 270 nM)
Summary of the method: as §1

[4] = test system: RXRa DBDmut IVT, anti-RXR (DBD mutation: RXRa K156A/R161A, NR concentration 90 nM)
Summary of the method: as §1

[5] = test system: RXRa homodimer (NR concentration 180 nM)
Summary of the method: as §1

[6] = test system: THRa:RXRa (NR concentration 90 nM, RXRa partner concentration 90 nM)
Summary of the method: as §1

[7] = test system: THRa homodimer (NR concentration 90 nM)
Summary of the method: as §1

[8] = test system: VDR:RXRa (NR concentration 270 nM, RXRa partner concentration 90 nM)
Summary of the method: as §1

[9] = test system: VDR homodimer (NR concentration 270 nM)
Summary of the method: as §1

Sequence | PBM binding z-score [1] | PBM binding z-score [2] | PBM binding z-score [3] | PBM binding z-score [4] | PBM binding z-score [5] | PBM binding z-score [6] | PBM binding z-score [7] | PBM binding z-score [8] | PBM binding z-score [9]
CCGACTGGGGCATATGGTTACCATAAGCCAGCCC | -0.243 | -0.00585 | 0.046 | -0.59 | 0.109 | -1.07 | -0.688 | -0.695 | -0.752
GGAACGCGGGCAAAGTTGATAGCATCTGTCGACG | -0.251 | 0.143 | 0.259 | 0.0126 | 0.126 | -0.6 | -1.04 | -0.564 | -0.471
TCTATTTGGTCACGGAGGTCACACACGACGGGTA | 4.61 | 4.91 | 5.19 | 1.87 | 5.34 | 3.82 | 3.38 | 5.87 | 3.22
AGTCAAAGATCATCTAGGTAACGTAAGATATGCT | -0.47 | 0.163 | 0.343 | -0.336 | 0.746 | 1.07 | -0.24 | 0.0146 | -0.621
TCTAGTTGGTCAAAGTTCACACACTCGAAATGCG | 4.37 | 4.88 | 4.04 | 2.68 | 4.73 | 2.62 | 1.04 | 4.44 | 4.58
ATCTCTAGGTAAAGTTCAGTGAGAGATCGATAGA | 2.43 | 1.84 | 2.47 | 1.21 | 1.06 | 1 | 0.0803 | 1.64 | 1.28
CCGACTGCGGCAAGGTTACCATAACGCACAGCCA | 1 | 0.707 | 0.42 | 0.215 | 1.07 | 1.4 | 0.537 | 0.302 | 0.321
TCTAGGAGGCCAGAGGGTCACTCAAGAGGTACGG | 3.01 | 3.09 | 2.32 | 0.451 | 2.66 | 1.7 | 0.0241 | 1.68 | 0.313
CCTTACGGGTCACTCCACGTTATAGCATCGGAGT | 2.58 | 4.04 | 4.01 | 1.41 | 4.01 | 1.88 | 0.13 | 2.65 | 1.23
ACAGACAGGTGGTGAAGGTAACTCAGGCTATCAT | 0.218 | 0.00728 | -0.0161 | -0.443 | 0.0945 | 0.769 | 0.206 | -0.0297 | -0.381
AGTCAAAGTTCACTATGTAACGTAAGATTCAGCT | 3.66 | 4.55 | 5.44 | 4.2 | 3.68 | 1.36 | -0.244 | 3.89 | 3.86
TCTGCTAGGTCAGTTGGTCATCTAACGAGCTGCC | 2.81 | 2.87 | 3.99 | 0.589 | 1.25 | 1.63 | 0.119 | 0.463 | -0.506
CTACCAAGGTGAAAAAGGTCGTTGATTACTATTC | 2.39 | 2.01 | 1.33 | 1.01 | 2.21 | 2.42 | 0.518 | 4.09 | 1.4
CGAACTAGGTCATCCACGACAGTGAATACATTGA | 2.85 | 3.96 | 4.77 | 2.28 | 2.9 | 2.79 | 1.22 | 2.18 | 1.44
ACTAGCAGGCCAAGTTTGGGTCACGCAAACAAAG | 2.72 | 3.25 | 2.19 | -0.213 | 1.71 | 3.3 | 1.78 | 1.36 | 0.403
GCTAGCAGGCAATTTGGGTCACTCAATGACGGGC | 1.55 | 0.628 | 0.847 | -0.416 | 0.683 | 2.76 | 0.687 | 0.222 | -0.322
